# This is a sample that favours compounds with a hit; in the whole collection about 7.1% have one here.
# ATXN viability: reduces viability in counter-screen for ATXN expression inhibitors; 400,000 compounds, 0.49% hits; Potency, µM (series often up to 56.7 µM), hits mostly cytotoxic; S2 cells (HEK-293 line with an ATXN2-luciferase reporter) viability, CellTiter-Fluor protease fluorescence, 24 h; note: potency is the fitted concentration of half-maximal effect; nearly all actives have a fitted effect of over 40% in size
# PINK1 modulator: modulators of PINK1 expression; PINK1 immunofluorescence, high-content cytometry, 24 h; 410,000 compounds, 0.2% hits; Potency, µM (top dose mostly 76.6 µM), for the others: top-dose activation (PINK1 increase), most hits filed as activators; active = well fitted activation curve with a large enough effect; inconclusive = small, poorly fitted or top-dose-only effect; cell line not stated here; note: potency is the fitted concentration of half-maximal effect; % of control where 0% means no effect; nearly all actives have a fitted effect of over 65% in size
#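 PINK1 protein level read as immunofluorescence by microplate cytometer in a fixed, stained stable cell line after 24 h exposure to five compound concentrations, with CCCP as control.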
# ATXN2 expr inh: reduces ATXN2 reporter expression in HEK-293 cells | HEK-293 ATXN2-luciferase reporter, luminescence, 24 h | Potency, µM (series often up to 57 µM), without a hit: top-dose activity change, negative = inhibition, usual class: inhibitors | 360,000 compounds, 0.72% hits | AID 1745845; note: potency is the fitted concentration of half-maximal effect; % is set by controls: 0 for no effect and ±100 for the full control effect; nearly all actives have a fitted effect of over 55% in size
#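 qHTS (up to 57 uM final) was run with 24 h compound exposure of reporter cells at 37 °C. Each well was multiplexed: SteadyGlo luminescence measured ATXN2-luciferase expression after a fluorogenic Gly-Phe-AFC viability readout (25 uM final).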
# IL-1B inflam inh: blocks inflammasome-driven IL-1 beta release; THP-1 LPS/ATP IL-1B secretion, AlphaLISA, 16 h; stronger effect = lower value; activity change, % at 57.5 µM; 360,000 compounds, 4.7% hits; AID 743279; in the data active = activity change below about -50%; inconclusive = mostly about -30% to -49%; note: % is set by controls: 0 for no effect and ±100 for the full control effect
#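 Secreted IL-1B measured by AlphaLISA bead assay after 16 h compound exposure of THP-1 cells; compounds (final up to 57.5 uM) added 1 h before LPS (250 ng/mL) and ATP (1.25 mM) stimulation; lower signal means less secretion.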
# MCF10A rereplic: inducers of DNA re-replication in MCF 10A breast cells | MCF 10A DNA re-replication, Hoechst nuclear intensity, 48 h | Potency, µM (highest dose often 46.1 µM), inactives show top-dose activity, positive = re-replication, usual class: activators | 350,000 compounds, 2.9% hits; note: potency is the fitted concentration of half-maximal effect; % of control where 0% means no effect; nearly all actives have a fitted effect of over 50% in size
# SW480 rereplic: induces DNA re-replication in SW480 colon adenocarcinoma cells. SW480 DNA re-replication, Hoechst DNA content imaging, 48 h. Potency, µM (titrated, usually from 46.1 µM), without a hit: top-dose re-replication activation, hits mostly activators. 340,000 compounds, 1.8% hits. AID 624297; note: potency is the fitted concentration of half-maximal effect; % of control where 0% means no effect; nearly all actives have a fitted effect of over 55% in size
#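 DNA re-replication was detected as more nuclei of elevated Hoechst intensity after 48 hr exposure to compound (23 nL pinned per well of 250 cells).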
# The depositor's hits bear a star; i = inactive; ? = inconclusive; · = no result shown; ! = not confirmed by another sample; [ ] = remark or other dose. Unless noted, calls come from the whole dose curve; as a rule, active = well fitted curve in the direction sought with a large enough effect; inconclusive = small, poorly fitted or top-dose-only effect, or another doubt; inactive = no such curve, though single readings can be large; an effect the other way counts as inactive or inconclusive.
SMILES,ATXN viability,PINK1 modulator,ATXN2 expr inh,IL-1B inflam inh,MCF10A rereplic,SW480 rereplic
COc1cccc(CNCCSc2nnnn2C)c1OCc1ccccc1F,i,0%,-10%,·,·,·
CC(C)CN1C(=O)CSCC1(C)C(=O)NC(C)C (configuration not stated),·,·,·,-68*,·,·
Cc1ccc(Sc2ccc(N3CCCC(C(=O)Nc4ccc(F)cc4F)C3)nn2)cc1 (configuration not stated),i,7%,8%,·,·,·
Cc1cc(NC(=O)CN2C(=O)CSc3ccc(S(=O)(=O)N(C)C)cc32)ccc1Br,?,1%,-24%,·,·,·
Cc1c2cnn(-c3ccccc3)c(=O)c2c(C)n1CCCC(=O)Nc1ccc(F)cc1F,i,0%,0%,·,·,·
COc1ccc(C(=O)N2C=Cc3ccccc3C2C#N)cc1 (configuration not stated),i,4%,·,9,·,·
COCCCN(C(=S)Nc1cc(Cl)cc(Cl)c1)C(C)c1ccccn1 (configuration not stated),i,5%,·,0,?,-18%
CCN1CCN(C(=O)c2ccc3c(Cl)c4c(nc3c2)CCCC4)CC1,i,-1%,0%,-78*,?,?
OCCN1CCN(CC(O)COC(c2ccc(F)cc2)c2ccc(F)cc2)CC1 (configuration not stated),i,3%,-3%,-79*,23µM*,16%
CC(Oc1ccc(Cl)cc1)C(=O)Nc1sccc1C(N)=O (configuration not stated),·,1%,-3%,-62*,23%,3%
Cc1cc(C)cc(N(C(=O)c2sc(C)nc2C)C(C(=O)NCc2ccco2)c2ccccc2)c1 (configuration not stated),i,?,1%,8,5%,-3%
Cc1ccc(C)c(C(=O)Cn2ncc(Cl)c(Cl)c2=O)c1,18µM*,-3%,?,-104*,4.6µM*,?
S=C1SCN(Cc2cccnc2)CN1Cc1cccnc1,·,2%,?,·,13µM*,?
O=C(Nc1ccccc1)c1cccc(S(=O)(=O)N2CCCCC2)c1,·,·,·,15,1%,-16%
CC(C)(C)c1nc(NC(=O)Nc2ccccc2)sc1Br,?,?,?,-91*,?,-11%
O=C(Nc1cccnc1)Nc1ccccc1Cl,?,-4%[38.3 µM],24%,10,-1%,1%
O=C(Nc1cccc(/C=C/c2nc3ccccc3c(=O)[nH]2)c1)c1ccccc1Cl,?,-1%,-16%,-52*,?,?
COCC(=O)Nc1cc(C(=O)N[C@H]2CCCCNC2=O)c2c(c1)nc(-c1ccncc1)n2C,i,0%,·,·,·,·
CC(C)N(Cc1ccccc1)C(=O)COC(=O)/C=C/c1cnc2ccccc2n1,i,1%,·,-201*,?,-1%
COC(=O)c1ccc2c(c1)N(Cc1ccccc1)C(=O)c1ccccc1S2(=O)=O,·,1%,·,·,·,·
C[C@@H](C(=O)Nc1ccc2ccccc2c1)[C@H]1C[C@]1(C)[C@H](NC(=O)c1cnccn1)c1ccccc1,?,1%,-10%,-52*,3%,?
Cc1nc(CC(=O)Nc2cccc(C)c2C)cs1,·,0%,·,·,·,·
Cc1cc(C)nc(NN=C(c2ccccc2)c2ccccc2)n1,i,2%,·,20,?,10µM*
COc1ccc(CNC(=O)COC(=O)CC2CC3CCC2C3)cc1OC (configuration not stated),i,-1%,-10%,7,1%,2%
CC(=O)Nc1ccc(S(=O)(=O)NC2=NCN(C(C)C)CN2)cc1,i,-1%,-7%,·,·,·
SMILES,ATXN viability,PINK1 modulator,ATXN2 expr inh,IL-1B inflam inh,MCF10A rereplic,SW480 rereplic
CN1CCN(c2ccccc2NC(=O)c2ccc(N3CCCC3)c([N+](=O)[O-])c2)CC1,?,-1%,-23%,-78*,2%,11%
CCCS(=O)(=O)NCc1c(C)ncc2c1CCN(C(=O)c1ccc3[nH]c4c(c3c1)CCCC4)C2,i,3%,·,·,·,·
Cn1ccc2c(OCC(=O)NCc3ccccc3Cl)cccc2c1=O,?,0%,8%,·,·,·
CCOc1ccc(/C=N/Nc2ccc(Cl)nn2)c(O)c1,i,11%,?,67,?,0.18µM*
Clc1ccc2nc(C3CCN(Cc4nnnn4C4CCCCC4)CC3)[nH]c2c1,i,2%,-14%,-1,25%,17%
COc1ccc2nc(C)cc(N3CCOCC3)c2c1,i,-2%[38.3 µM],-7%,13,1%,-3%
CN1CCN(c2ccc(S(=O)(=O)N3CCCCC3)cc2NC(=O)c2ccc3ccccc3c2)CC1,i,15%,-3%,-92*,23µM*,?
Cc1ccnc(NS(=O)(=O)c2ccc(NC(=O)C(C)(C)Oc3ccc(Cl)cc3)cc2)n1,i,0%,6%,·,·,·
COc1cccc(NC(=O)Nc2nc(SC(C)(C)C)ns2)c1,?,?,?,-73*,?,-11%
Cc1ccc2nc(N(CCCN(C)C)C(=O)c3sc4ccccc4c3Cl)sc2c1,?,-3%,?,-91*,?,-1%
COc1cc2ccc(=O)oc2cc1O,·,1%,10%,19,?,15µM*
CCCCNc1ccc(C(=O)O)cc1,i,-1%,5%,-7,1%,-22%
N#C/C(=C/c1ccco1)C(N)=S,i,0%,-4%,2,0%,6%
Cc1ccc(NC(=O)CCCCCC2NC(=O)NC2C)cc1 (configuration not stated),i,7%[38.3 µM],-8%,-95*,-2%,0%
Cc1ccc(Cl)cc1NC(=O)c1oc2c(c1C)-c1[nH]ncc1CC2,·,0%,·,·,·,·
Cc1ccc(S(=O)(=O)N2CCC(CN3C(=O)c4cccc5cccc(c45)C3=O)CC2)cc1,i,-2%,-8%,-4,18%,0%
c1ccc(CN(CC2=NCCN2)c2ccccc2)cc1,i,0%,-12%,-15,9%,0.23µM*!
CN(Cc1ccccc1)C(=O)CC(=O)N(C)Cc1ccccc1,i,-1%,18%,10,-2%,2%
Cc1ccc(NC(=O)c2cc(S(=O)(=O)NC3CCCCCC3)ccc2F)cc1F,?,5%,-28%,·,·,·
COc1ccc(S(=O)(=O)N2CCCOC2CNC(=O)C(=O)NCc2ccccc2C)cc1 (configuration not stated),?,2%,·,-18,·,·
CC(C)CCCCCCNC(=S)Nc1ccc(S(=O)(=O)N2CCOCC2)cc1,?,?,?,-82*,13µM*,?
